A selection: hits, their analogues and other compounds. The true share with any hit is near 19%.
TDP1 cell noCPT: qHTS for Inhibitors of human tyrosyl-DNA phosphodiesterase 1 (TDP1): qHTS in cells in absence of CPT. AID 686978, 2013. DT40 Tdp1-/- hTDP1 cells, no CPT, ATP luminescence, 48 h. 420,000 tested, 15% active. Potency, µM (titrated, usually from 46.2 µM), actives largely listed as inhibitors; further: nearly all actives have a fitted effect of over 55% in size
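A cellular qHTS used chicken DT40 cells lacking endogenous Tdp1 but carrying stably transfected human TDP1. Compounds were applied without camptothecin, and cell growth kinetics were judged by ATP-dependent luminescence after ≥48 hr.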
DT40 TDP1 CPT: DT40-hTDP1 cell growth loss with CPT; chicken DT40 Tdp1-/-;hTDP1 cells + 20 nM CPT, ATP luminescence, 48 h; Potency, µM (highest dose often 46.2 µM), most hits filed as inhibitors; 420,000 tested, 12% active; further: nearly all actives have a fitted effect of over 55% in size
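Chicken DT40 Tdp1-/- cells complemented with human TDP1, 400 cells/well, exposed to compounds plus 20 nM camptothecin for at least 48 h at 37 C; viability read as ATP content by CellTiter-Glo luminescence.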
HT1080 IDH1KD tx: HT-1080 IDH1 knockdown cell toxicity (counter line) | HT-1080 IDH1 knockdown viability, ATP luminescence, 48 h | Potency, µM (doses to about 46.1 µM), most hits filed as cytotoxic | 360,000 tested, 2% active | AID 686971
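Cytotoxicity counter-line: IDH1KD HT-1080, 48 h, CellTiter-Glo. Curves classed by r2, magnitude and activity.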
IL1B secr inh: inhibitors of inflammasome signaling (IL-1 beta secretion); THP-1 LPS/ATP IL-1B secretion, AlphaLISA, 16 h; active compounds read low; activity change, % at 57.5 µM; 360,000 tested, 4.7% active; AID 743279; in the data active means activity change below about -50%; inconclusive means mostly about -30% to -49%
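Secreted IL-1B measured by AlphaLISA bead assay after 16 h compound exposure of THP-1 cells; compounds (final up to 57.5 uM) added 1 h before LPS (250 ng/mL) and ATP (1.25 mM) stimulation; lower signal means less secretion.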
HT1080NT lethal: kills 2HG-producing HT-1080-NT fibrosarcoma cells; 360,000 tested, 1.6% active; HT-1080-NT fibrosarcoma viability, CellTiter-Glo ATP luminescence, 48 h; Potency, µM (titrated, usually from 46.1 µM), usual class: cytotoxic;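 further: NT is the 2HG producing partner of a matched IDH1 knockdown line; nearly all actives have a fitted effect of over 55% in size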
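750 cells/well, RPMI + 5% FBS; 2 h settle, compound pin-transfer, 48 h at 37 degrees C. CellTiter-Glo 10 min RT, luminescence. Normalized to DMSO and media-only wells.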
Each line names hits and unclear results; the compound was inactive in the other large screens. Unless noted, the call rests on the fitted dose curve; in most records, active means well fitted curve in the direction sought with a large enough effect; inconclusive means small, poorly fitted or top-dose-only effect, or another doubt; inactive means no such curve, though single readings can be large; an effect the other way counts as inactive or inconclusive.

COc1cccc(C2CC(c3cccs3)=NN2C(=O)CSc2nc3c(cnn3-c3ccc(F)cc3)c(=O)[nH]2)c1OC (stereo not drawn)	TDP1 cell noCPT 23µM, DT40 TDP1 CPT 23µM
Cc1ccc(-c2nc(NC(=O)CSc3nc(C)nc4sc5c(c34)CCCC5)ns2)cc1	TDP1 cell noCPT 6.5µM, DT40 TDP1 CPT 12µM (no result: HT1080 IDH1KD tx, IL1B secr inh, HT1080NT lethal)
COc1cccc(CNC(=S)Nc2cc(C)ccc2C)c1	TDP1 cell noCPT 25.9µM, DT40 TDP1 CPT 18.4µM
COc1cc(/C=C2/SC(=S)N(CCC(=O)Nc3ccccc3)C2=O)cc(OC)c1OC	TDP1 cell noCPT inconclusive, DT40 TDP1 CPT inconclusive
CC1=NN(C(=O)c2cccc(Cn3nc(C)c([N+](=O)[O-])c3C)c2)C(O)(C(F)(F)F)C1 (stereo not drawn)	TDP1 cell noCPT inconclusive, HT1080 IDH1KD tx 5µM, HT1080NT lethal 7.9µM
O=C(CCn1c(=O)c2cccn2c2cccnc21)N1CCN(c2ccc(Cl)cc2)CC1	TDP1 cell noCPT 13µM, DT40 TDP1 CPT 10µM (no result: HT1080 IDH1KD tx, IL1B secr inh, HT1080NT lethal)
COc1ccccc1NC(=O)N(Cc1ccco1)Cc1cc2c(C)ccc(C)c2[nH]c1=O	none
O=C(Nc1cccc2ncccc12)c1cc([N+](=O)[O-])ccc1Cl	TDP1 cell noCPT inconclusive, DT40 TDP1 CPT inconclusive, IL1B secr inh -88, HT1080NT lethal inconclusive
COc1cc2c(cc1OC)C(c1cccs1)N(C(=O)c1cccc(S(=O)(=O)N(C)C)c1)CC2 (stereo not drawn)	TDP1 cell noCPT inconclusive, DT40 TDP1 CPT 23µM
COc1ccc(NC(=O)COc2ccc(S(=O)(=O)NC3CCCCC3)cc2)c(OC)c1	TDP1 cell noCPT 16.4µM, DT40 TDP1 CPT 14.6µM (no result: HT1080 IDH1KD tx, IL1B secr inh, HT1080NT lethal)
CC(C)NC(=O)c1ccc(COc2cccc3ccccc23)o1	TDP1 cell noCPT 18.4µM, DT40 TDP1 CPT inconclusive
O=C(CCn1c(=O)c2cccn2c2cccnc21)N1CCN(c2cccc(C(F)(F)F)c2)CC1	TDP1 cell noCPT 9.2µM, DT40 TDP1 CPT 15µM (no result: HT1080 IDH1KD tx, IL1B secr inh, HT1080NT lethal)
CCOC(=O)C(C(=O)OCC)C1OC(=O)c2cc3c(cc21)C(=O)OC3C(C(=O)OCC)C(=O)OCC (stereo not drawn)	DT40 TDP1 CPT inconclusive, HT1080 IDH1KD tx inconclusive, IL1B secr inh -98, HT1080NT lethal inconclusive
CCn1c(SCC(=O)Nc2nc3ccc(OC)cc3s2)nc2c1c(=O)n(C)c(=O)n2C	TDP1 cell noCPT inconclusive, DT40 TDP1 CPT 18.4µM, HT1080 IDH1KD tx inconclusive, IL1B secr inh inconclusive
COc1ccccc1CNC(=O)C(Cc1c[nH]c2ccccc12)NC(=O)OCc1ccccc1 (stereo not drawn)	TDP1 cell noCPT 18µM, DT40 TDP1 CPT inconclusive
C[C@@]12C(=O)Nc3cc(F)ccc3C(=O)N1[C@H]1c3cc(Br)ccc3OC[C@@H]1[C@@H]2c1ccccc1	TDP1 cell noCPT inconclusive, DT40 TDP1 CPT inconclusive, HT1080 IDH1KD tx inconclusive, HT1080NT lethal inconclusive
CCOC(=O)CSc1nnc(-c2nnc(SCC(=O)OCC)n2CC)n1CC	none
O=C(C[n+]1cc(-c2ccccc2)n2c1CCCCC2)c1ccc(Br)cc1	TDP1 cell noCPT 23µM, DT40 TDP1 CPT 21µM, IL1B secr inh -77
COc1ccc2c(c1)c(=O)c(S(=O)(=O)c1ccc(Cl)cc1)cn2Cc1cc(C)ccc1C	TDP1 cell noCPT inconclusive (no result: HT1080 IDH1KD tx, IL1B secr inh, HT1080NT lethal)
CCOC(=O)c1ccc(NC(=O)N2CCN(CCc3ccccc3)CC2)cc1	TDP1 cell noCPT inconclusive, HT1080 IDH1KD tx inconclusive
O=S(=O)(O)CCCS(=O)(=O)O	none (no result: HT1080 IDH1KD tx, IL1B secr inh, HT1080NT lethal)
COc1ccc(-c2cnc(SCC(=O)Nc3cc(C)on3)n2Cc2ccco2)cc1	TDP1 cell noCPT inconclusive
O=C(O)CCCCCCC1C(=O)NC(=O)N1CCC(O)C1CCCCC1 (stereo not drawn)	none
CCOC(=O)c1nnn(C(CC)C(=O)Nc2ccc(F)cc2)c1C(=O)OCC (stereo not drawn)	none (no result: HT1080 IDH1KD tx, IL1B secr inh, HT1080NT lethal)
CN(C[C@H](CC1CCCCC1)N(C[C@H](Cc1ccccc1)N(CCc1ccccc1)N=O)N=O)N=O	TDP1 cell noCPT 16µM, DT40 TDP1 CPT 18µM
N#Cc1ccc(CSC2=NCCN2)cc1	TDP1 cell noCPT 23.1µM, DT40 TDP1 CPT 20.6µM, HT1080 IDH1KD tx inconclusive, IL1B secr inh inconclusive
COc1cc(NC(=O)c2cc3ccccc3o2)ccc1NC(=O)c1ccco1	none
CCCCCN(C(=O)CCC(=O)OCCOc1ccc(OCC)cc1)c1c(N)n(CCCC)c(=O)[nH]c1=O	DT40 TDP1 CPT inconclusive, IL1B secr inh inconclusive
COc1ccc2c(c1)CC(C)C/C2=N\NC(=O)c1ccco1 (stereo not drawn)	TDP1 cell noCPT inconclusive
CCN1C(=O)[C@H]2[C@@H](c3ccc(-c4cc(C(C)=O)cs4)cc3)N3CCCC[C@@]3(C(=O)OC)[C@H]2C1=O	TDP1 cell noCPT 18µM, DT40 TDP1 CPT inconclusive
COc1ccnc(N2CCN(c3cccc(C(F)(F)F)c3)CC2)c1C#N	none
O=C(CSc1nc2ccccc2c(=O)[nH]1)N1CCN(S(=O)(=O)c2ccccc2)CC1	DT40 TDP1 CPT inconclusive
NCCC1CN(C(=O)OCc2ccccc2)c2ccccc21 (stereo not drawn)	TDP1 cell noCPT 5.2µM, DT40 TDP1 CPT 5.8µM, HT1080 IDH1KD tx inconclusive
COc1ccc2nc3oc(C(=O)NC4CCN(Cc5ccccc5)CC4)cc3cc2c1	TDP1 cell noCPT 17.8µM, DT40 TDP1 CPT 17.8µM, HT1080NT lethal inconclusive
C#CC(=O)CC1(CN(Cc2ccccc2)C(=O)OC(C)(C)C)CCCCC1	TDP1 cell noCPT 10.3µM, DT40 TDP1 CPT 11.6µM, IL1B secr inh inconclusive
CCOc1ccc2nc(NC(=O)CSc3nc4c(c(=O)n(C)c(=O)n4C)n3C(C)C)sc2c1	TDP1 cell noCPT 14.6µM, DT40 TDP1 CPT 23.1µM
CCC1CCc2c(sc(NC(=O)C3c4ccccc4Oc4ccccc43)c2C(=O)OC)C1 (stereo not drawn)	TDP1 cell noCPT 10µM, DT40 TDP1 CPT inconclusive (no result: HT1080 IDH1KD tx, IL1B secr inh, HT1080NT lethal)
CCn1c(CNC(=O)c2cccnc2)cc2ccccc21	TDP1 cell noCPT inconclusive
Cc1cnc(NC(=O)CSc2ncc(-c3ccccc3)n2Cc2ccco2)s1	TDP1 cell noCPT inconclusive, DT40 TDP1 CPT 18µM, HT1080 IDH1KD tx inconclusive, HT1080NT lethal inconclusive
CCn1cc(C(=O)N2CCCC(C(=O)c3cccc(C(F)(F)F)c3)C2)cn1 (stereo not drawn)	TDP1 cell noCPT inconclusive, DT40 TDP1 CPT inconclusive
O=S(=O)(c1cccc(F)c1)N1CCN(Cc2cc3c(cc2Br)OCCO3)CC1	TDP1 cell noCPT inconclusive, DT40 TDP1 CPT inconclusive, HT1080 IDH1KD tx inconclusive
COc1ccc(-n2c(CNC(=O)c3ccccc3C(F)(F)F)nnc2SC)cc1	none (no result: HT1080 IDH1KD tx, IL1B secr inh, HT1080NT lethal)
CCOC(=O)c1c(NC(=O)C2C3C=CC(C3)C2C(=O)O)sc2c1CCC(CC)C2 (stereo not drawn)	TDP1 cell noCPT inconclusive, DT40 TDP1 CPT 16µM, HT1080 IDH1KD tx inconclusive, HT1080NT lethal inconclusive
O=S(=O)(NCC1CCN(Cc2ccccc2)CC1)c1ccccc1C(F)(F)F	none
Cn1c(NCCN2CCCC2)nc2cc(-c3ccsc3)sc2c1=O	TDP1 cell noCPT 15µM, DT40 TDP1 CPT 21µM, HT1080 IDH1KD tx inconclusive, IL1B secr inh -63, HT1080NT lethal inconclusive
